Experimental data from the supplement of paper PMC7411054.
Structures can show the parent of a compound that is named as a salt.

How the values were obtained:
Assay in all cases: phenotypically active (imaging signature differs from DMSO and reproducible) at any of 0.3-9 uM (binary (1 = active, 0 = inactive)); higher = active
Details in all cases: treatment time: 24 h
A549-ACTB-RAB5A = tested on: A549-ACTB-RAB5A
Outline: (§1)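 Two criteria together defined phenotypic activity: deviation and reproducibility. Deviation meant ≥3 of 4 wells beyond the 95th percentile of Euclidean distances in solvent control wells, and reproducibility meant a median replicate Pearson correlation above the 95th percentile of non-replicates. Wells had been treated for 24 h at 0.3, 1, 3 or 9 µM in fifteen gene-edited A549, HepG2 and WPMY1 reporter lines before live imaging.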

A549-CANX-COX4 = tested on: A549-CANX-COX4
Outline: as §1

A549-GM130-SQSTM1 = tested on: A549-GM130-SQSTM1
Outline: as §1

A549-TP53BP1-CLTA = tested on: A549-TP53BP1-CLTA
Outline: as §1

A549-TUBA1B-RELA = tested on: A549-TUBA1B-RELA
Outline: as §1

HepG2-ACTB-RAB5A = tested on: HepG2-ACTB-RAB5A
Outline: as §1

HepG2-CANX-COX4 = tested on: HepG2-CANX-COX4
Outline: as §1

HepG2-GM130-SQSTM1 = tested on: HepG2-GM130-SQSTM1
Outline: as §1

HepG2-TP53BP1-CLTA = tested on: HepG2-TP53BP1-CLTA
Outline: as §1

HepG2-TUBA1B-RELA = tested on: HepG2-TUBA1B-RELA
Outline: as §1

WPMY1-ACTB-RAB5A = tested on: WPMY1-ACTB-RAB5A
Outline: as §1

WPMY1-CANX-COX4 = tested on: WPMY1-CANX-COX4
Outline: as §1

WPMY1-GM130-SQSTM1 = tested on: WPMY1-GM130-SQSTM1
Outline: as §1

WPMY1-TP53BP1-CLTA = tested on: WPMY1-TP53BP1-CLTA
Outline: as §1

WPMY1-TUBA1B-RELA = tested on: WPMY1-TUBA1B-RELA
Outline: as §1

Measured: phenotypically active

FC(F)OC(F)C(F)(F)F (stereo not given) [desflurane]
inactive: A549-ACTB-RAB5A 0 | A549-CANX-COX4 0 | A549-GM130-SQSTM1 0 | A549-TP53BP1-CLTA 0 | A549-TUBA1B-RELA 0 | HepG2-ACTB-RAB5A 0 | HepG2-CANX-COX4 0 | HepG2-GM130-SQSTM1 0 | HepG2-TP53BP1-CLTA 0 | HepG2-TUBA1B-RELA 0 | WPMY1-ACTB-RAB5A 0 | WPMY1-CANX-COX4 0 | WPMY1-GM130-SQSTM1 0 | WPMY1-TP53BP1-CLTA 0 | WPMY1-TUBA1B-RELA 0

CC[N+](C)(C)c1cccc(O)c1 [edrophonium]
inactive: A549-ACTB-RAB5A 0 | A549-CANX-COX4 0 | A549-GM130-SQSTM1 0 | A549-TP53BP1-CLTA 0 | A549-TUBA1B-RELA 0 | HepG2-ACTB-RAB5A 0 | HepG2-CANX-COX4 0 | HepG2-GM130-SQSTM1 0 | HepG2-TP53BP1-CLTA 0 | HepG2-TUBA1B-RELA 0 | WPMY1-ACTB-RAB5A 0 | WPMY1-CANX-COX4 0 | WPMY1-GM130-SQSTM1 0 | WPMY1-TP53BP1-CLTA 0 | WPMY1-TUBA1B-RELA 0

CCCCC(=O)N(Cc1ccc(-c2ccccc2-c2nnn[nH]2)cc1)[C@H](C(=O)O)C(C)C [valsartan]
inactive: A549-ACTB-RAB5A 0 | A549-CANX-COX4 0 | A549-GM130-SQSTM1 0 | A549-TP53BP1-CLTA 0 | A549-TUBA1B-RELA 0 | HepG2-ACTB-RAB5A 0 | HepG2-CANX-COX4 0 | HepG2-GM130-SQSTM1 0 | HepG2-TP53BP1-CLTA 0 | HepG2-TUBA1B-RELA 0 | WPMY1-ACTB-RAB5A 0 | WPMY1-CANX-COX4 0 | WPMY1-GM130-SQSTM1 0 | WPMY1-TP53BP1-CLTA 0 | WPMY1-TUBA1B-RELA 0

CC(c1cc2ccccc2s1)N(O)C(N)=O (stereo not given) [zileuton]
inactive: A549-ACTB-RAB5A 0 | A549-CANX-COX4 0 | A549-GM130-SQSTM1 0 | A549-TP53BP1-CLTA 0 | A549-TUBA1B-RELA 0 | HepG2-ACTB-RAB5A 0 | HepG2-CANX-COX4 0 | HepG2-GM130-SQSTM1 0 | HepG2-TP53BP1-CLTA 0 | HepG2-TUBA1B-RELA 0 | WPMY1-ACTB-RAB5A 0 | WPMY1-CANX-COX4 0 | WPMY1-GM130-SQSTM1 0 | WPMY1-TP53BP1-CLTA 0 | WPMY1-TUBA1B-RELA 0

N#Cc1ccccc1OCC(O)CNCCNC(=O)Nc1ccccc1 (stereo not given)
inactive: A549-ACTB-RAB5A 0 | A549-CANX-COX4 0 | A549-GM130-SQSTM1 0 | A549-TP53BP1-CLTA 0 | A549-TUBA1B-RELA 0 | HepG2-ACTB-RAB5A 0 | HepG2-CANX-COX4 0 | HepG2-GM130-SQSTM1 0 | HepG2-TP53BP1-CLTA 0 | HepG2-TUBA1B-RELA 0 | WPMY1-ACTB-RAB5A 0 | WPMY1-CANX-COX4 0 | WPMY1-GM130-SQSTM1 0 | WPMY1-TP53BP1-CLTA 0 | WPMY1-TUBA1B-RELA 0

CCCC(CCC)C(=O)O [Valproic acid, sodium salt]
inactive: A549-ACTB-RAB5A 0 | A549-CANX-COX4 0 | A549-GM130-SQSTM1 0 | A549-TP53BP1-CLTA 0 | A549-TUBA1B-RELA 0 | HepG2-ACTB-RAB5A 0 | HepG2-CANX-COX4 0 | HepG2-GM130-SQSTM1 0 | HepG2-TP53BP1-CLTA 0 | HepG2-TUBA1B-RELA 0 | WPMY1-ACTB-RAB5A 0 | WPMY1-CANX-COX4 0 | WPMY1-GM130-SQSTM1 0 | WPMY1-TP53BP1-CLTA 0 | WPMY1-TUBA1B-RELA 0

Nc1ncnc2c1c(-c1ccc(Cl)cc1)nn2-c1cccc(-c2cnnn2Cc2cccc(-c3ccccc3)c2)c1
inactive: A549-ACTB-RAB5A 0 | A549-CANX-COX4 0 | A549-GM130-SQSTM1 0 | A549-TP53BP1-CLTA 0 | A549-TUBA1B-RELA 0 | HepG2-ACTB-RAB5A 0 | HepG2-CANX-COX4 0 | HepG2-GM130-SQSTM1 0 | HepG2-TP53BP1-CLTA 0 | HepG2-TUBA1B-RELA 0 | WPMY1-ACTB-RAB5A 0 | WPMY1-CANX-COX4 0 | WPMY1-GM130-SQSTM1 0 | WPMY1-TP53BP1-CLTA 0 | WPMY1-TUBA1B-RELA 0

CCCSc1nc2c(c(=O)n1-c1ccccc1)SCC2
inactive: A549-ACTB-RAB5A 0 | A549-CANX-COX4 0 | A549-GM130-SQSTM1 0 | A549-TP53BP1-CLTA 0 | A549-TUBA1B-RELA 0 | HepG2-ACTB-RAB5A 0 | HepG2-CANX-COX4 0 | HepG2-GM130-SQSTM1 0 | HepG2-TP53BP1-CLTA 0 | HepG2-TUBA1B-RELA 0 | WPMY1-ACTB-RAB5A 0 | WPMY1-CANX-COX4 0 | WPMY1-GM130-SQSTM1 0 | WPMY1-TP53BP1-CLTA 0 | WPMY1-TUBA1B-RELA 0

O=P(O)(O)C(O)(Cn1ccnc1)P(=O)(O)O [zoledronic-acid]
inactive: A549-ACTB-RAB5A 0 | A549-CANX-COX4 0 | A549-GM130-SQSTM1 0 | A549-TP53BP1-CLTA 0 | A549-TUBA1B-RELA 0 | HepG2-ACTB-RAB5A 0 | HepG2-CANX-COX4 0 | HepG2-GM130-SQSTM1 0 | HepG2-TP53BP1-CLTA 0 | HepG2-TUBA1B-RELA 0 | WPMY1-ACTB-RAB5A 0 | WPMY1-CANX-COX4 0 | WPMY1-GM130-SQSTM1 0 | WPMY1-TP53BP1-CLTA 0 | WPMY1-TUBA1B-RELA 0

CCCc1nc(C)c2c(C)nc3ccc(OC)nc3n12
inactive: A549-ACTB-RAB5A 0 | A549-CANX-COX4 0 | A549-GM130-SQSTM1 0 | A549-TP53BP1-CLTA 0 | A549-TUBA1B-RELA 0 | HepG2-ACTB-RAB5A 0 | HepG2-CANX-COX4 0 | HepG2-GM130-SQSTM1 0 | HepG2-TP53BP1-CLTA 0 | HepG2-TUBA1B-RELA 0 | WPMY1-ACTB-RAB5A 0 | WPMY1-CANX-COX4 0 | WPMY1-GM130-SQSTM1 0 | WPMY1-TP53BP1-CLTA 0 | WPMY1-TUBA1B-RELA 0

C[N+](C)(C)CCCCCC[N+](C)(C)C [Hexamethonium bromide]
inactive: A549-ACTB-RAB5A 0 | A549-CANX-COX4 0 | A549-GM130-SQSTM1 0 | A549-TP53BP1-CLTA 0 | A549-TUBA1B-RELA 0 | HepG2-ACTB-RAB5A 0 | HepG2-CANX-COX4 0 | HepG2-GM130-SQSTM1 0 | HepG2-TP53BP1-CLTA 0 | HepG2-TUBA1B-RELA 0 | WPMY1-ACTB-RAB5A 0 | WPMY1-CANX-COX4 0 | WPMY1-GM130-SQSTM1 0 | WPMY1-TP53BP1-CLTA 0 | WPMY1-TUBA1B-RELA 0

C1CCN2C[C@@H]3C[C@@H](CN4CCCC[C@@H]34)[C@H]2C1 [Sparteine (-)]
inactive: A549-ACTB-RAB5A 0 | A549-CANX-COX4 0 | A549-GM130-SQSTM1 0 | A549-TP53BP1-CLTA 0 | A549-TUBA1B-RELA 0 | HepG2-ACTB-RAB5A 0 | HepG2-CANX-COX4 0 | HepG2-GM130-SQSTM1 0 | HepG2-TP53BP1-CLTA 0 | HepG2-TUBA1B-RELA 0 | WPMY1-ACTB-RAB5A 0 | WPMY1-CANX-COX4 0 | WPMY1-GM130-SQSTM1 0 | WPMY1-TP53BP1-CLTA 0 | WPMY1-TUBA1B-RELA 0
